Test results published in PubChem BioAssay (EPA / NIEHS).
Several values for one entry are separate records, joined by “and”; a condition that tells them apart may be missing. Equal entries are not always repeated. Results filed as inconclusive are left out. Activity calls are given as the source filed them. How the source made its calls, unless noted: active means hit-call score of the fitted dose curve at least 0.9, where 1 is the maximum; inactive means score below 0.9.

What was measured:
[1] = target: Myc proto-oncogene protein (Homo sapiens) (UniProt P01106); experiment: ATG_Myc_CIS: Attagene CIS-FACTORIAL HepG2 Assay for human Myelocytomatosis (Myc) Proto-Oncogene Transcription Factor (AID 2282990); details: HepG2, Attagene cis-reporter transcription factor activity; actives raise or lower the signal
Sequence of Myc proto-oncogene protein (Homo sapiens) (P01106 whole entry, looked up): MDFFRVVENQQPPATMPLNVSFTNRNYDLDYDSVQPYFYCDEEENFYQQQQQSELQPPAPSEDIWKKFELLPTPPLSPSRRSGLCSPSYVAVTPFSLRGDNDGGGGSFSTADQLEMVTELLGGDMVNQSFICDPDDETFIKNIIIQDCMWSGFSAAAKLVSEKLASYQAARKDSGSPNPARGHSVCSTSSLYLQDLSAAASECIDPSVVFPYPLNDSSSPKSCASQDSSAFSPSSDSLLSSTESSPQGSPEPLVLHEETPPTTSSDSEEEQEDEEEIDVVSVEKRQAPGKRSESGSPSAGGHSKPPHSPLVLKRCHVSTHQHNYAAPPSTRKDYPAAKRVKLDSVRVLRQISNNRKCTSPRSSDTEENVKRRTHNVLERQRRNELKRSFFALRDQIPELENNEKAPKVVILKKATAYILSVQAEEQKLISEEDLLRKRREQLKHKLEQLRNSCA
Procedure, shortened: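 DMSO-normalised, bidirectionally fitted reporter mRNA signal. HepG2 cells transfected with cis reporter constructs, treated 24 h; transcripts detected by RT-PCR, 6-FAM primer extension and CE.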

[2] = ATG_NRF2_ARE_CIS: Attagene CIS-FACTORIAL HepG2 Assay for human Nuclear Factor Erythroid 2 Related Factor 2 (NFR2) response to Antioxidant Response Elements (ARE) (AID 2282992); details: HepG2 Attagene ARE/NRF2 reporter, transcription factor activity; actives raise or lower the signal
Procedure, shortened: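 Endogenous transcription factor activity read out as reporter transcript levels (RT-PCR plus capillary electrophoresis, fluorescence) in transiently transfected HepG2 cells. Measured at 24 h after dosing; gain or loss of signal fitted versus DMSO.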

[3] = ATG_Oct_MLP_CIS: Attagene CIS-FACTORIAL HepG2 Assay for human Octamer-Binding Transcription Factor (Oct) (AID 2282993); details: HepG2 Attagene cis-factorial Oct reporter, mRNA; actives raise or lower the signal
Procedure, shortened: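 Readout is reporter transcript level from RT-PCR with fluorescent primer extension and capillary electrophoresis, fitted in both directions against DMSO. Transfected HepG2 reporter units report endogenous factor activity after 24 h dosing.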

[4] = target: human Peroxisome Proliferator-activated Receptor delta (PPARd), PPARD (gene 5467) (UniProt Q03181); experiment: ATG_PPARd_TRANS: Attagene TRANS-FACTORIAL HepG2 Assay for human Peroxisome Proliferator-activated Receptor delta (PPARd) (AID 2283002; active means hit-call score of the fitted dose curve at least 0.9, where 1 is the maximum)
Sequence of human Peroxisome Proliferator-activated Receptor delta (PPARd), PPARD (gene 5467) (Q03181 whole entry, looked up, the tested form may be a part): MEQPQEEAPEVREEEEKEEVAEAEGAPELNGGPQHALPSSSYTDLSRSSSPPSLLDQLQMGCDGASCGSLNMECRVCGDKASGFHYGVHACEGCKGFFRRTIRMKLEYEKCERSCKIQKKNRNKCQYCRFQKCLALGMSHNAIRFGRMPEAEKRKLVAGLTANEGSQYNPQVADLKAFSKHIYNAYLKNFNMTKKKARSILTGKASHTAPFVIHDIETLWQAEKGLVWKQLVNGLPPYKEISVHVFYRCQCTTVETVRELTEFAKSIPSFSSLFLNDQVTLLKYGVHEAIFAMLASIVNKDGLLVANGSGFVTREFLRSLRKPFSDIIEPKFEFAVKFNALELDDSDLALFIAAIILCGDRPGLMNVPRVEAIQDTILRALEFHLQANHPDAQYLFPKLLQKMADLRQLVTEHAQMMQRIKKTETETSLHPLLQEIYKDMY
Procedure, shortened: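 Measured quantity: GAL4-UAS reporter transcript induction in HepG2 after 24 h chemical dosing, with NR-Gal4 chimeras supplied by transient transfection. Detection by RT-PCR and capillary electrophoresis; upward fit against DMSO.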

[5] = target: human Retinoic Acid Receptor gamma (RARg), RARG (gene 5916) (UniProt P13631); experiment: ATG_RARg_TRANS: Attagene TRANS-FACTORIAL HepG2 Assay for human Retinoic Acid Receptor gamma (RARg) (AID 2283009; active means hit-call score of the fitted dose curve at least 0.9, where 1 is the maximum)
Sequence of human Retinoic Acid Receptor gamma (RARg), RARG (gene 5916) (P13631 whole entry, looked up, the tested form may be a part): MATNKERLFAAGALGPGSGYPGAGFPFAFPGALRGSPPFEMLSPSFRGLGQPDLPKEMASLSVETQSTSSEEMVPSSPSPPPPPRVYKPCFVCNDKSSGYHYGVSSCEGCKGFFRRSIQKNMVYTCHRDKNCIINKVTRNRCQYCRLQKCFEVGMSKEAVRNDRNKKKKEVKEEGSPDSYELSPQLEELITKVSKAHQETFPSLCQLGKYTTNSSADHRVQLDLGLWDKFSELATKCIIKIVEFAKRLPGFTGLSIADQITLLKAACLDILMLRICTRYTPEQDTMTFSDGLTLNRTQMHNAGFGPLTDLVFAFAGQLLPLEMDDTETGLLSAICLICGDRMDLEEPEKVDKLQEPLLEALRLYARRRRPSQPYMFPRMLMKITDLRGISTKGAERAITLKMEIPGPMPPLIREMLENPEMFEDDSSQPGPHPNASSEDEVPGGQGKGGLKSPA
Procedure, shortened: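 Readout: reporter transcript levels via RT-PCR, 6-FAM primer-extension labelling, HpaI digestion and capillary electrophoresis. Cells: HepG2 carrying transfected RARg-GAL4 chimera plus UAS reporter set. Dosing 24 h; DMSO negative control.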

[6] = target: human RAR-related Orphan Receptor gamma (RORg), RORC (gene 6097) (UniProt P51449); experiment: ATG_RORg_TRANS: Attagene TRANS-FACTORIAL HepG2 Assay for human RAR-related Orphan Receptor gamma (RORg) (AID 2283011; active means hit-call score of the fitted dose curve at least 0.9, where 1 is the maximum)
Sequence of human RAR-related Orphan Receptor gamma (RORg), RORC (gene 6097) (P51449 whole entry, looked up, the tested form may be a part): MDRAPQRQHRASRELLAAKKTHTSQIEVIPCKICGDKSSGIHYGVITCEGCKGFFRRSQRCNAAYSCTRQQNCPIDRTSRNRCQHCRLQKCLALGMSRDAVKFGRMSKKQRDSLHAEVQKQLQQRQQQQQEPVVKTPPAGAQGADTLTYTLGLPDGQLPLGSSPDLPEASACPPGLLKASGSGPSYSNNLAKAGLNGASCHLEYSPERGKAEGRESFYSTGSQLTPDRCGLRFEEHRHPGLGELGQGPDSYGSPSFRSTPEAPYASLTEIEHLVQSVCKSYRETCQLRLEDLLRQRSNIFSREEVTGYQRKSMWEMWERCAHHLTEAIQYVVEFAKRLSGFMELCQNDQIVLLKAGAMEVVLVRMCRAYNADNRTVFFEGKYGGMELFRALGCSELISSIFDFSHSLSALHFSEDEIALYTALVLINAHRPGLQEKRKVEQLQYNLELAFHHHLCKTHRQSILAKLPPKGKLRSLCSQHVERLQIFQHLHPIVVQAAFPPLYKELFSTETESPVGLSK
Procedure, shortened: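 Readout: reporter transcript induction (RT-PCR, fluorescent primer extension, capillary electrophoresis) after 24 h compound exposure of transiently transfected HepG2 cells carrying a RORg-Gal4 chimera and GAL4-UAS reporters; DMSO served as baseline, with increasing signal fitted.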

[7] = target: Peroxisome proliferator-activated receptor gamma (Homo sapiens) (UniProt P37231); experiment: ATG_PPARg_TRANS: Attagene TRANS-FACTORIAL HepG2 Assay for human Peroxisome Proliferator-activated Receptor-gamma (PPARg) (AID 2283007; active means hit-call score of the fitted dose curve at least 0.9, where 1 is the maximum)
Sequence of Peroxisome proliferator-activated receptor gamma (Homo sapiens) (P37231 whole entry, looked up): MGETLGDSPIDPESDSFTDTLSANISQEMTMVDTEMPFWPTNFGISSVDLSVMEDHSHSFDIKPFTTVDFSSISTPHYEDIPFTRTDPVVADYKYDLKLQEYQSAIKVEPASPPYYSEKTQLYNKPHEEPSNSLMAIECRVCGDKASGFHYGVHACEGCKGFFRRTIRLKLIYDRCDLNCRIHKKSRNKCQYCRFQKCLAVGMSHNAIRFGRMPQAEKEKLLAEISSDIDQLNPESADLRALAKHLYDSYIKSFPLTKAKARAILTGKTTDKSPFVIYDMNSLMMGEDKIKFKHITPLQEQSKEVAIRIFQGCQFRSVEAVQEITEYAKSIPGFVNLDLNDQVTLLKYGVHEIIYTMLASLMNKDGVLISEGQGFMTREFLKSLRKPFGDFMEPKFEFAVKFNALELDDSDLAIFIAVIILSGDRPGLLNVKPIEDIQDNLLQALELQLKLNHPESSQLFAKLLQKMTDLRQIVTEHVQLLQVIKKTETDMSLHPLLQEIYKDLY
Procedure, shortened: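 Twenty-four hours after chemical dosing of transiently transfected HepG2 cells, isolated RNA was converted to cDNA, reporter sequences amplified and 6-FAM-labelled, then HpaI-digested and analysed by capillary electrophoresis. Signal increase against DMSO was fitted.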

[8] = target: Nuclear receptor subfamily 1 group I member 2 (Homo sapiens) (UniProt O75469); experiment: ATG_PXR_TRANS: Attagene TRANS-FACTORIAL HepG2 Assay for human Pregnane X Receptor (PXR) (AID 2283008; active means hit-call score of the fitted dose curve at least 0.9, where 1 is the maximum)
Sequence of Nuclear receptor subfamily 1 group I member 2 (Homo sapiens) (O75469 whole entry, looked up, the tested form may be a part): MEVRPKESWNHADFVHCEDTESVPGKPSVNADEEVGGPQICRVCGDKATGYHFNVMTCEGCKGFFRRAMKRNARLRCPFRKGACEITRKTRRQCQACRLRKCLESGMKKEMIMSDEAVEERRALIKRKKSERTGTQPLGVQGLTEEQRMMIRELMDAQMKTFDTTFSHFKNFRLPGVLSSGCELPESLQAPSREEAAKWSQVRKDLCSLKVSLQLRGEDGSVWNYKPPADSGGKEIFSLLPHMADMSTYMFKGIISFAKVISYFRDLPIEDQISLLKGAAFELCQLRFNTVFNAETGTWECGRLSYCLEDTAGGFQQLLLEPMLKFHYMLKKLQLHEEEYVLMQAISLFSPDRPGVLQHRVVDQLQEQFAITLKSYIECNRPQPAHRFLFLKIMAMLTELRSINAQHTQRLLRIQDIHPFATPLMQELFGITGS
Procedure, shortened: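 Transactivation by exogenous PXR–GAL4 fusion measured as reporter transcript induction after 24 h compound treatment of transfected human HepG2 cells. Read-out via RT-PCR and capillary electrophoresis of labelled fragments, fitted upward relative to DMSO.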

[9] = target: human RAR-related Orphan Receptor beta (RORb), RORB (gene 6096) (UniProt Q92753); experiment: ATG_RORb_TRANS: Attagene TRANS-FACTORIAL HepG2 Assay for human RAR-related Orphan Receptor beta (RORb) (AID 2283010; active means hit-call score of the fitted dose curve at least 0.9, where 1 is the maximum)
Sequence of human RAR-related Orphan Receptor beta (RORb), RORB (gene 6096) (Q92753 whole entry, looked up, the tested form may be a part): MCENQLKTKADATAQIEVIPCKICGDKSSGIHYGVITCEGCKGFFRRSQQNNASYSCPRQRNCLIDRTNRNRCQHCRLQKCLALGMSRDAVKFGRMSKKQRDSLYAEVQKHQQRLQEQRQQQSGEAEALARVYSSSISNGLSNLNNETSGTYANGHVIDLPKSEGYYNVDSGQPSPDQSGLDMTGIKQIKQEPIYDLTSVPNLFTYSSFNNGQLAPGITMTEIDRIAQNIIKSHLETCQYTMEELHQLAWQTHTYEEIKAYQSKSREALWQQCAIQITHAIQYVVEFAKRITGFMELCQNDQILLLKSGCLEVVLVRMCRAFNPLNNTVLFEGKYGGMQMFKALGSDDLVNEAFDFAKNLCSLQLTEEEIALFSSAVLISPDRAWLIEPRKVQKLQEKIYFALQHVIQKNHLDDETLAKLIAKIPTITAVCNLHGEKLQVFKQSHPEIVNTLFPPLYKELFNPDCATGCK
Procedure, shortened: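 HepG2, transient MRTU transfection (GAL4-UAS reporters, exogenous NR-Gal4 chimeras); 24 h compound exposure; total RNA → RT-PCR → 6-FAM primer extension → HpaI digest → CE fluorescence. Positive direction vs DMSO baseline.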

[10] = BSK_3C_uPAR: BioMAP Diversity Plus: 3C Assay for Urokinase-type plasminogen activator receptor (uPAR) Biomarker Activity (AID 2282998); details: BioMAP 3C HUVEC, uPAR biomarker ELISA; actives raise or lower the signal
Procedure, shortened: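 Cell-surface uPAR on HUVEC (3C system) read by ELISA at 24 h post-treatment, with DMSO as baseline and fitting in both directions. Parallel cultures stained with SRB to flag overt cytotoxicity.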

[11] = BSK_3C_VCAM1: BioMAP Diversity Plus: 3C Assay for Vascular cell adhesion molecule 1 (VCAM1) Biomarker Activity (AID 2282999); details: BioMAP 3C HUVEC, VCAM1 ELISA, cytokine-stimulated; actives raise or lower the signal
Procedure, shortened: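 Vascular primary endothelium (human umbilical vein) was exposed to chemicals and assayed 24 h later. VCAM-1 levels came from ELISA, with DMSO serving as baseline for bidirectional fitting.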

[12] = BSK_4H_Eotaxin3: BioMAP Diversity Plus: 4H Assay for Eotaxin 3 Biomarker Activity (AID 2283000); details: primary human endothelial cells (HUVEC); actives raise or lower the signal
Procedure, shortened: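 HUVEC, 24 h post-dose, ELISA for Eotaxin-3/CCL26. Gain or loss of signal fitted bidirectionally vs DMSO baseline.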

[13] = target: human Peroxisome Proliferator-activated Receptor alpha (PPARa), PPARA (gene 5465) (UniProt Q07869); experiment: ATG_PPARa_TRANS: Attagene TRANS-FACTORIAL HepG2 Assay for human Peroxisome Proliferator-activated Receptor alpha (PPARa) (AID 2283001; active means hit-call score of the fitted dose curve at least 0.9, where 1 is the maximum;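 on AC50: potency for gain of reporter signal over DMSO so agonist or activator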)
Sequence of human Peroxisome Proliferator-activated Receptor alpha (PPARa), PPARA (gene 5465) (Q07869 whole entry, looked up, the tested form may be a part): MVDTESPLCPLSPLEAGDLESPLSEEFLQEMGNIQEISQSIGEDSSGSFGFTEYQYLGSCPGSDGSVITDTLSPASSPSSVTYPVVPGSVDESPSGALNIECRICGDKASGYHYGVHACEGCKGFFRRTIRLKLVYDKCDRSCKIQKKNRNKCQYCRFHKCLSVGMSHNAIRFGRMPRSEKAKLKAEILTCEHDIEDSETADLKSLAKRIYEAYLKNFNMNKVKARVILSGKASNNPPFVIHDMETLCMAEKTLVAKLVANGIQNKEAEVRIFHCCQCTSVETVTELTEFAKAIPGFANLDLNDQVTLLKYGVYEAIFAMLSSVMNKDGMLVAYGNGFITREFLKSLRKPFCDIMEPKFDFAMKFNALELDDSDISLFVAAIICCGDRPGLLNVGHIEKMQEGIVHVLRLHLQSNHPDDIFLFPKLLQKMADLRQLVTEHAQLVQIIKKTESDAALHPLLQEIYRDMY
Procedure, shortened: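 Exposure: 24 h, transiently transfected HepG2 cells. Endpoint: GAL4-UAS reporter mRNA, RT-PCR with capillary electrophoresis fluorescence. Baseline: DMSO; increases fitted.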

[14] = read-out: Intercellular Adhesion Molecule 1 (ICAM1), ICAM1 (gene 3383); experiment: BSK_3C_ICAM1: BioMAP Diversity Plus: 3C Assay for Intercellular Adhesion Molecule 1 (ICAM1) Biomarker Activity (AID 2283003); details: primary human endothelial cells (HUVEC); actives raise or lower the signal
Procedure, shortened: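 ELISA read-out of ICAM-1; HUVEC (primary human), 3C system, 24 h post-dosing; bidirectional fit vs DMSO baseline.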

[15] = BSK_3C_Proliferation: Cell Proliferation Assessment in the BioMAP Diversity Plus: 3C Assay (AID 2283006); details: primary human endothelial cells (HUVEC);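 on AC50: potency may reflect either rise or fall in cell number versus DMSO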
Procedure, shortened: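 HUVEC, sub-confluent; 48 h chemical exposure; 10% TCA fix, 0.1% SRB stain, A560 total protein. Gain or loss of signal fitted both directions vs DMSO control.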

[16] = target: human Retinoic Acid Receptor beta (RARb), RARB (gene 5915) (UniProt P10826); experiment: ATG_RARb_TRANS: Attagene TRANS-FACTORIAL HepG2 Assay for human Retinoic Acid Receptor beta (AID 2283004; active means hit-call score of the fitted dose curve at least 0.9, where 1 is the maximum)
Sequence of human Retinoic Acid Receptor beta (RARb), RARB (gene 5915) (P10826 whole entry, looked up, the tested form may be a part): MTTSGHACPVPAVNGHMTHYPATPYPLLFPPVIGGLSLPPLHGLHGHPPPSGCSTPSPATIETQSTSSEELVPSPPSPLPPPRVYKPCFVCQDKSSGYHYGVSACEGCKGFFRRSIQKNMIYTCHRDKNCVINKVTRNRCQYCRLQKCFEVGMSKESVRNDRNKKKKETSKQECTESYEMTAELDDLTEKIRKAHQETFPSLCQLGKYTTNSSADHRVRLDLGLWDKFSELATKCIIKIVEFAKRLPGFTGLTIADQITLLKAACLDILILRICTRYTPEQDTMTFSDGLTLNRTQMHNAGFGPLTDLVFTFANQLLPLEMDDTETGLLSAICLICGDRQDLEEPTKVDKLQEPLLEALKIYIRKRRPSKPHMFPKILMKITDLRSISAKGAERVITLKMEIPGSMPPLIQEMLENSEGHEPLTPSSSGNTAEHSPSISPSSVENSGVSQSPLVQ
Procedure, shortened: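 HepG2 cells transiently transfected with multiplexed GAL4-UAS reporter units expressing chimeric NR–Gal4 fusions; 24 h compound exposure. Reporter mRNA quantified by RT-PCR, 6-FAM labelling, HpaI digestion and capillary electrophoresis; gain-of-signal fitted against DMSO baseline.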

[17] = target: Retinoic acid receptor alpha (Homo sapiens) (UniProt P10276); experiment: ATG_RARa_TRANS: Attagene TRANS-FACTORIAL HepG2 Assay for human Retinoic Acid Receptor alpha (RARa) (AID 2283005; active means hit-call score of the fitted dose curve at least 0.9, where 1 is the maximum)
Sequence of Retinoic acid receptor alpha (Homo sapiens) (P10276 whole entry, looked up, the tested form may be a part): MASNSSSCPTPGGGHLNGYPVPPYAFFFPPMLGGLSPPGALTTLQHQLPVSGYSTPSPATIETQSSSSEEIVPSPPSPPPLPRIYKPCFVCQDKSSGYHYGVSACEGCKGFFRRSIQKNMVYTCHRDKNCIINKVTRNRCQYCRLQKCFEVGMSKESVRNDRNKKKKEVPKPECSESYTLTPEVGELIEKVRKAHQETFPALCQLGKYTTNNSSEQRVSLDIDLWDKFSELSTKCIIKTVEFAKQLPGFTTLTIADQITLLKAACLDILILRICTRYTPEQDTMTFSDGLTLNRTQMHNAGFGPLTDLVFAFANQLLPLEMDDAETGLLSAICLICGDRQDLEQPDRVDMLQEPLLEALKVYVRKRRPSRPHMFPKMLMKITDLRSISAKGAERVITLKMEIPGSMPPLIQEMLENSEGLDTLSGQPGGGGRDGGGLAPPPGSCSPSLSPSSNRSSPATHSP
Procedure, shortened: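 HepG2 cells transiently transfected with multiple reporter units expressing chimeric RARα-GAL4 fusion, with GAL4-UAS-driven reporters. After 24 h compound exposure, reporter mRNA induction quantified by RT-PCR and capillary electrophoresis with fluorescent labeling; gain-of-signal fitted relative to DMSO control.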

Measured: AC50

CC1(C)COP(Oc2ccccc2)OC1
inactive: [1] | [2] | [3] | [4] | [5] | [6]

Fc1cccc(Cl)c1CCl
active: [2] 26.3 µM | [7] 4.39 µM
inactive: [1] | [3] | [4] | [8] | [9] | [6]

CCCCCCCCCCCCOS(=O)(=O)O
inactive: [1] | [2] | [3] | [8] | [9]

C[C@@H]1O[C@@H](O[C@H]2C[C@@H](O)[C@]3(CO)[C@H]4[C@H](O)C[C@]5(C)[C@@H](C6=CC(=O)OC6)CC[C@]5(O)[C@@H]4CC[C@]3(O)C2)[C@H](O)[C@H](O)[C@H]1O
active: [2] 19.5 µM | [3] 0.62 µM | [13] 0.0714 µM | [7] 0.131 µM
inactive: [1] | [4] | [16] | [17] | [5] | [9] | [6]

O=[N+]([O-])c1ccc(Nc2ccccc2)cc1
active: [8] 12.3 µM
not listed: [4] | [5] | [6] | [9] | [16] | [17]
inactive: all other assays above

CC(C)N(C(=O)CCl)c1ccccc1
inactive: [1]
active: [2] 2.75 µM | [3] 52.8 µM | [10] 20 µM | [11] 20 µM | [12] 20 µM | [14] 25.8 µM | [15] 20 µM | [7] 3.21 µM

CC(C)(C1CCC(O)CC1)C1CCC(O)CC1 (stereo not drawn)
inactive: [1] | [2] | [3] | [16] | [8]

Nc1nc(N)nc(Cl)n1
inactive: [1] | [2] | [3] | [13] | [7] | [5] | [6]

CCOC(=O)Cc1ccccc1
inactive: [1] | [2] | [3] | [13] | [16] | [7] | [9]

CN(C)C(=S)S
active: [2] 26.8 µM
inactive: [1] | [3] | [10] | [11] | [12] | [14] | [15] | [8]

Nc1ncn[nH]1
inactive: [1] | [2] | [3] | [4]

C[C@H]1C(=O)O[C@@H]2CCN3CC=C(COC(=O)[C@](C)(O)[C@]1(C)O)[C@H]23
inactive: [1] | [2] | [3] | [13] | [4] | [16] | [7] | [8]
